Reference: PubChem BioAssay AID1745845 (National Center for Advancing Translational Sciences (NCATS), 2022)
“And” between values parts separate entries of the source, which are not always exact repeats. Equal entries are not always repeated. Hit rate of the full screen: of about 360,000 compounds, about 2,600 (0.72%) were called active. Inconclusive results (about 5%) are left out. Calls follow the shape of the dose curve; as a rule, active = well fitted inhibition curve with a large enough effect; inconclusive = small, poorly fitted or top-dose-only effect; inactive = no such curve, though single readings can be large or run the other way. For the sample, actives were picked, then their nearest neighbours and some compounds at random.

test: Primary qHTS for Inhibitors of ATXN expression; details: HEK-293 ATXN2-luciferase reporter, luminescence, 24 h; series mostly up to 57 µM; also: nearly all actives have a fitted effect of over 55% in size
Method in brief: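 ATXN2-luciferase reporter cells (luciferase flanked by upstream and downstream ATXN2 gene portions) were treated 24 h at 37 °C with compounds at up to 57 uM. SteadyGlo luminescence gave expression; GF-AFC fluorescence gave viability.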
% is scaled to controls: 0 for no effect and ±100 for the full control effect; potency is read from the fitted curve at half-maximal effect.

Potency, inactive:
CCOC(=O)C/C(C)=N\Nc1ccc([N+](=O)[O-])cc1[N+](=O)[O-]
COC(=O)c1ccc2nc(-c3ccc(OC)c(OC)c3)c(Cc3ccccc3)n2c1
CCc1ccc(Nc2nn3c(=O)c4cc5c(cc4nc3s2)OCO5)cc1
Cc1cn(C)c(CC(=O)NCc2ccc(Cl)cc2)c1C(=O)O
CN1C(=O)C[C@H](C(=O)N[C@@H](Cc2cnc[nH]2)C(=O)N2CCC[C@@H]2C(N)=O)NC1=O
CO[C@H]1O[C@@H]2O[C@@]3(C)CC[C@@H]4[C@@H](C)CC[C@@H]([C@H]1C)[C@@]24OO3
CCc1nc2c(OCc3cccc(OC)c3)cccn2c1N(C)C(=O)C(C)C
CCN(CC)CCN(C(=O)c1cccc([N+](=O)[O-])c1)c1nc2ccc(OC)cc2s1
CO[C@H]1C=CO[C@@]2(C)Oc3c(C)c(O)c4c(O)c(c(/C=N/N5CCN(C)CC5)c(O)c4c3C2=O)NC(=O)/C(C)=C\C=C[C@H](C)[C@H](O)[C@@H](C)[C@@H](O)[C@@H](C)[C@H](OC(C)=O)[C@@H]1C
CSCCC(c1nnnn1Cc1ccccc1)N1CCN(C/C=C/c2ccccc2)CC1 (stereo unspecified)
Cc1cccc(C)c1NC(=O)c1ccc(N)cc1
COc1cccc(-c2nc(S(=O)(=O)c3ccc(C)cc3)c(NCc3ccccc3)o2)c1
CC(C)Cc1ccc(-c2cc3nc(NCc4cccc(Cl)c4)ccn3n2)cc1
Cc1cc(NC(=O)c2cccc(Cl)c2)ccc1-c1cc2ccccc2oc1=O
CSc1ncnc2c1ncn2CCCNCc1ccco1
COc1ccc(Cn2ccc3nc(C)c(C(=O)Nc4ccc(C)c(F)c4)cc3c2=O)cc1
COc1ccccc1CNC(=O)c1ccccc1NC(=O)c1nsc2ccccc12
Cc1ccccc1CSCCNC(=O)C1CCN(S(=O)(=O)Cc2ccccc2)CC1
CC(OC(=O)c1ccc([N+](=O)[O-])cc1)C(=O)NCC1CCCCC1 (stereo unspecified)
Cc1cc([N+](=O)[O-])ccc1NCc1cccc([N+](=O)[O-])c1
CCOC(=O)c1ccc(-c2ccc3ncnc(N(C)Cc4sccc4C)c3c2)o1
NC(=O)C(=O)N/N=C/c1ccc([N+](=O)[O-])o1
CCc1cc2c(-c3ccccc3)cc(=O)oc2c2c1OCN(Cc1ccc(C)cc1)C2
CCC(C)N(C(=O)CSc1nnnn1-c1ccccc1OC)C1CCS(=O)(=O)C1 (stereo unspecified)
CC1(C)OC[C@@H](COC(=O)CCc2ccc(OC[C@@H](O)CNCCNC(=O)N3CCOCC3)cc2)O1
CCC1CCCCN1Cc1c(O)ccc2c(=O)c(Oc3ccccc3Cl)c(C(F)(F)F)oc12 (stereo unspecified)
O=C(NC1CCCCC1)c1ccc(Cn2c(SCc3ccccc3)nc3cccnc32)cc1
O=C(N/N=C\c1ccc(Br)cc1)c1ccc(Cn2cccn2)o1
CC(C)(O)C(=O)NN(C(=O)c1ccccc1)c1cccc(Br)c1
COc1ccc(CCNC(=O)CCc2ccccc2O)cc1OC
Cc1cc2ccccc2n1CCNC(=O)c1ccc(F)cc1
COC(=O)[C@]12CCCCC=C1N(CCC1=CCCCC1)C(=O)[C@H](CC(=O)NCC1CCCCC1)C2
CC(C)CC(=O)NCC(c1ccc2c(c1)OCO2)N1CCN(c2ccc(F)cc2)CC1 (stereo unspecified)
CN[C@@H]1[C@@H](O)[C@@H](O[C@@H]2[C@H](O)[C@H](O[C@H]3OC(CN)=CC[C@H]3N)[C@@H](N)C[C@H]2N)OCC1(C)O (stereo partly specified)
C[C@H]1C[C@H]2[C@@H]3CCC4=CC(=O)C=C[C@]4(C)[C@@H]3C(=O)C[C@]2(C)[C@@]1(O)C(=O)CO
Cc1nn(-c2ccc(F)cc2)c(-n2cccc2)c1C(=O)N1CCN(c2ccccc2)CC1
O=C(COC(=O)CN1C(=O)C2CCCCC2C1=O)Nc1ccc(F)c(F)c1F (stereo unspecified)
CCOc1cc2[nH]c(=O)n(Cc3ccc(C(=O)NCCN(CC)CC)cc3)c(=O)c2cc1OCC
COc1ccc(C(C#N)=C2C=CC(=NO)c3ccccc32)cc1
CCc1nc2ccc(C(=O)N(C)CCN(C)C)cn2c1N(CC)CCOC
CCCCOCCOC(=O)c1cccnc1
CC(=O)Nc1cccc(-c2ccnc3c2CC(C)(C(=O)NCc2ccco2)O3)c1 (stereo unspecified)
Cc1ccc2nc(CNC(=O)c3ccccc3)[nH]c2c1
O=C(Nc1ccc2oc(-c3ccc(O)c(Br)c3)nc2c1)c1cc2ccccc2o1
CCOC(=O)c1c(C)oc2nc(C)nc(Nc3ccc(CC)cc3)c12
COc1ccc(Cl)cc1N(CC(=O)N/N=C/c1ccc(OCC(N)=O)cc1)S(C)(=O)=O
CN(C)c1ccc(NC(=O)CSc2nc(-c3ccco3)cc(C(F)(F)F)n2)cc1
COc1ccccc1CNC(=O)NCc1noc2ccc(C)cc12
CCc1nc2c(OCc3ccc(C(=O)OC)cc3)cccn2c1N(C)C(=O)C(C)C
COc1ccc(NC(=O)C2CCCN(S(=O)(=O)c3c(C)[nH]c(=O)[nH]c3=O)C2)c(OC)c1 (stereo unspecified)
COc1ccc(NC(=O)CSC2=Nc3ccccc3C3=NC(CC(=O)NCc4ccccc4OC)C(=O)N23)cc1Cl (stereo unspecified)
CCOc1ccc(CNC(=O)c2cccc(Nc3nc4ccccc4n4nnnc34)c2)cc1OC
Cc1ccc(-c2ncc(Cl)cc2-c2ccc(S(C)(=O)=O)cc2)cn1
CC(C)(C)OC(=O)N1CCC(c2c(C(=O)N3CCc4ccccc4C3)cnn2-c2ccc(F)cc2)CC1
Cc1cccc(C(=O)NCCc2nc3ccccc3n2Cc2ccccc2Cl)c1
CCOc1ccc(OCC)c(NC(=O)c2c(C)nn(-c3ccccc3)c2-n2cccc2)c1
COc1ccc(-c2nnc(SCC(=O)Nc3ccccc3C)o2)cc1OC
COC(=O)Cc1ccc(OCC(=O)Nc2ccc(OC(F)(F)F)cc2)cc1
O=C(N/N=C/c1ccccn1)C12CC3CC(CC(C3)C1)C2
O=[N+]([O-])c1ccccc1/C=C/CN1CCC(O)CC1
O=C1NC[C@H](Cc2ccc(O)cc2)N(C[C@@H]2CCCN2C[C@H](Cc2ccccc2)N2C[C@H](Cc3ccccc3)N(CC3CCCCC3)C(=O)C2=O)C1=O
Cc1ccc(-n2ncc3c(=O)n(Cc4cccc(C(F)(F)F)c4)cnc32)cc1C
O=C1CC(c2nnc(Cc3ccc(Cl)cc3)o2)CN1c1ccccc1 (stereo unspecified)
COc1cc(C=CC(=O)O)ccc1O
CC(C)(C)c1ccc(OCC(=O)N2CCC(c3nc4ccccc4s3)CC2)cc1
COC(=O)c1ccc2c(c1)N(CC(=O)Nc1ccc(C)c(C)c1)C(=O)c1ccccc1S2
Cc1ccc(C)c(N2CCN(C(=O)CCCn3c(=O)c4cccn4c4cccnc43)CC2)c1
O=C1NC(=O)C(=Cc2cccc(C(F)(F)F)c2)S1
COC(=O)c1c(NC(=O)CCCOc2ccccc2)sc2c1CCC(C)C2 (stereo unspecified)
COc1ccc(C(=O)NC2=NCCS2)c(OC)c1
CN(C)CCN(C(=O)C1=COCCO1)c1nc2ccc(Cl)cc2s1

Potency, active:
CC(C)(C)c1cc(C(=O)NN)n(Cc2ccc(Cl)cc2Cl)n1 12.6 µM
CCN(CC)CCNC(=O)c1c(C)[nH]c(C=C2C(=O)Nc3ccc(F)cc32)c1C 44.4 µM
O=C(N/N=C/c1ccccc1O)/C(=C/c1ccccc1)CCO 3.55 µM
Cc1ccc(C)c(N2CCN(C(=O)CCCCCn3c(=S)[nH]c4ccc(N5CCOCC5)cc4c3=O)CC2)c1 2.82 µM
CN(C)C(=O)c1cccc(-c2cnc3c(NC=O)cc(-c4ccc(F)cc4)cn23)c1 25.1 µM
Cc1ccnc(NC(=O)C2CCN(S(=O)(=O)c3c(C)c(C)cc(C)c3C)CC2)c1 7.94 µM
Cc1oc2ccc(O)c(CN3CCCCC3)c2c1C(=O)Nc1cccc(C(F)(F)F)c1 28.2 µM
c1ccc2c(c1)C(=NC1CCCCC1)NC2=NC1CCCCC1 28.2 µM
CC[C@H]1CN2CCc3cc(OC)c(OC)cc3[C@@H]2C[C@@H]1C[C@H]1NCCc2cc(OC)c(OC)cc21 1.41 µM and 112 nM
COc1cc(C(=O)OC(C)C(=O)NCC2CCCCC2)cc(NC(=O)c2ccco2)c1OC (stereo unspecified) 25.1 µM
CCCC(C(=O)OCCN(CC)CC)(c1ccccc1)c1ccccc1 31.6 µM
Cc1nnc(N2CCC(C(=O)Nc3ccc(F)cc3)CC2)c2nn(-c3ccc(Cl)cc3)c(C)c12 25.1 µM
Cc1cc(C)c2nc3nc(C)cc(C)c3c(N)c2c1 25.1 µM
COc1cccc2sc(N(CCCN(C)C)C(=O)C(c3ccccc3)c3ccccc3)nc12 22.4 µM
CN1CC[C@H](c2c(O)cc(O)c3c(=O)cc(-c4ccccc4Cl)oc23)[C@H](O)C1 31.6 µM
CCOC(=O)/C(=C\c1ccc([N+](=O)[O-])cc1)C(=O)c1cc(C(C)=O)c(Nc2ccccc2)s1 8.91 µM
CCOC(=O)c1cnc(-n2nc(C)cc2C)nc1NNc1cc(C)nc(-c2ccccc2)n1 7.08 µM
CC(NCc1ccc2c(c1)nc(NC(=O)c1ccc(-c3cn[nH]c3)s1)n2CC(C)(C)O)C(C)(C)C (stereo unspecified) 0.968 µM
O=C1NCCc2[nH]c(-c3ccncc3)cc21 6.11 µM

Activity change, negative = inhibition, inactive:
O=C(CCC(=O)Nc1ccccc1)N/N=C/c1ccccc1F 10.2% [at 11.3 µM]
